Source: PubChem BioAssay
Only some compounds are listed: those with a hit (about 4% of all), similar ones and a draw of the others.
GDH-TPI inh = GDH-TPI coupling enzyme inhibitors, primary screen, artefact control for M. tuberculosis FBA inhibitor project, biochemical, absorbance, full deck; GDH-TPI coupled enzyme counterscreen, NADH absorbance; inhibition, % at 4.8 µM; AID 588335, 2011; 360,000 tested, 1.2% active; in the data active means inhibition above about 30%
Mtb betalactam = beta-lactam sensitization of Mtb H37Rv, H37Rv; M. tuberculosis H37Rv growth with meropenem, percent inhibition; inhibition, % at 25 µM; 330,000 tested, 0.27% active; AID 434955, 2010; call rule not given here;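 further: growth measured after seven days incubation then overnight dye step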
Rv3671c protease = Rv3671c serine protease inhibitors, primary screen, biochemical, fluorescence polarization, M. tuberculosis H37Rv; 320,000 tested, 0.048% active; P9WHR9; inhibition, % at 5.96 µM; in the data active means inhibition above about 38%;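 further: extracellular domain of Rv3671c used as enzyme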
RecA intein inh = Mtb RecA intein splicing inhibitors, primary screen, biochemical, fluorescence, HTS. Protein RecA (Mycobacterium tuberculosis (strain ATCC 25618 / H37Rv)), P9WHJ3. cell-free RecA intein splicing. inhibition, % (test concentration not listed). 290,000 tested, 0.75% active. AID 2221, 2009; in the data active means inhibition above about 30%; inconclusive means no clear call, values can overlap the other calls
Target sequence (P9WHJ3 whole entry, looked up): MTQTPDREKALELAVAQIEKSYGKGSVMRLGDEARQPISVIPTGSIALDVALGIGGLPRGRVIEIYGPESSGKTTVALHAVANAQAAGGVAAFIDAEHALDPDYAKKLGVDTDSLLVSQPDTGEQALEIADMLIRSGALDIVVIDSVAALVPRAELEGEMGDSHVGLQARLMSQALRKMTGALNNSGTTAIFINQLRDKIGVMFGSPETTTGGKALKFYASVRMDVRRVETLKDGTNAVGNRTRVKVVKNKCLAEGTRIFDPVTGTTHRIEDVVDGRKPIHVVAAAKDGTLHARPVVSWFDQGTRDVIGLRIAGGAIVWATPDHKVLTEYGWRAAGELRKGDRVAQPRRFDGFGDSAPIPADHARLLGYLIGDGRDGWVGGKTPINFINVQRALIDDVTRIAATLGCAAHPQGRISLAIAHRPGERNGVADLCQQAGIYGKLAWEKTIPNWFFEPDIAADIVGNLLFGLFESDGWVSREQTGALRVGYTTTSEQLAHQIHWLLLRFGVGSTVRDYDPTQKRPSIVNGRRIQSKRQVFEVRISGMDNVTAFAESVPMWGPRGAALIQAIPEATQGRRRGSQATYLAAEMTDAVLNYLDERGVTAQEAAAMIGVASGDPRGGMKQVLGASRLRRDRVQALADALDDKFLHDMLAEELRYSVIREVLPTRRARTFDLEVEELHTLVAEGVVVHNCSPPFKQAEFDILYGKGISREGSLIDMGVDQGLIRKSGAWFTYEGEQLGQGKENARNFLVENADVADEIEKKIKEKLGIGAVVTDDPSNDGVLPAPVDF
FBA Mtb inh = Mtb FBA enzyme inhibitors, primary screen, biochemical, fluorescence, strain H37Rv; Fructose-bisphosphate aldolase (Mycobacterium tuberculosis (strain ATCC 25618 / H37Rv)), …; purified M. tuberculosis FBA, fluorescence read-out; inhibition, % at 1 µM; 360,000 tested, 2.3% active; AID 588726, 2011; in the data active means inhibition above about 27%
Mtb UGM inh = M. tuberculosis UGM enzyme inhibitors, primary screen, biochemical, fluorescence polarization, single point. purified UGM, fluorescence polarization probe displacement. inhibition, % at 10 µM. 320,000 tested, 0.06% active. AID 504406, 2011; in the data active means inhibition above about 10%, passing the limit was not always enough; inconclusive means no clear call, values can overlap the other calls
Of the large screens only hits and unclear results are named; the others gave an inactive call.

CC(C)CCNC(=O)Cn1c(NCCC(C)C)nc2c1c(=O)n(C)c(=O)n2C	none (no result: GDH-TPI inh, FBA Mtb inh)
CN(C(=O)c1ccc(S(=O)(=O)c2cccc(Cl)c2)c([N+](=O)[O-])c1)C1CCCCC1	RecA intein inh 35
Cc1cccc(NS(=O)(=O)c2cccc(C(=O)N3CCN(S(=O)(=O)c4ccccc4)CC3)c2)c1	none
Cc1ccc(Cl)cc1N1CCN(S(=O)(=O)c2c(C)nc3scc(C)n3c2=O)CC1	none
O=C(Nc1ccc(S(=O)(=O)N2CCOCC2)cc1)c1ccc([N+](=O)[O-])o1	GDH-TPI inh 32
COCCCNC(=O)Cn1cc(/C=C(\C#N)C(=O)NC2CCCC2)c2ccccc21	GDH-TPI inh 33
Cc1ccc(-n2nc(C)c3c2OC(N)=C(C#N)C3c2ccncc2)cc1 (centres undefined)	none (no result: RecA intein inh)
COc1cccc(/C=N/NC(=O)c2[nH]c(C)c(C(=O)N/N=C/c3cccc(OC)c3)c2C)c1	GDH-TPI inh 42
CS(=O)(=O)Oc1ccc(/C=C2\C(=N)N3N=C(CC(=O)N4CCOCC4)SC3=NC2=O)cc1Cl	none
O=C(Nc1ccc2c(c1)CCC2)c1ccc(F)cc1	FBA Mtb inh 117
COc1cc2c(cc1OC)C[N+](C)(C)CC2	none
O=C(NCc1ccco1)C1CCCN1C(=O)Nc1ccccc1[N+](=O)[O-] (centres undefined)	none
COc1ccc(COc2cc(-c3cccc(OC)c3)nc3ccc(NC(=O)c4ccc(C)cc4)cc23)cc1	none
CNc1cncc(-c2cccc(OC)c2F)n1	FBA Mtb inh active (no result: Mtb betalactam, Rv3671c protease, RecA intein inh, Mtb UGM inh)
Cc1nnc(SC(C)C(=O)NC2CCCCC2)[nH]c1=O (centres undefined)	none (no result: Mtb betalactam, Rv3671c protease, RecA intein inh, Mtb UGM inh)
Cc1ccc2[nH]c(O)c(N=NC(N)=S)c2c1	GDH-TPI inh 38
COc1ccc(-c2cc(C(=O)N3CCCCC3)c3ccccc3n2)cc1	FBA Mtb inh 128
Cc1[nH]nc2c1C(c1ccc(-c3ccc(Cl)cc3)o1)C(C#N)=C(N)O2 (centres undefined)	RecA intein inh 68
COCC(C)NC(=O)c1cc2cc(OC)ccc2[nH]1 (centres undefined)	FBA Mtb inh 46
O=C1N/C(=N/S(=O)(=O)c2ccccc2)S/C1=C/c1cccnc1	GDH-TPI inh 33
Nc1nonc1-n1nnc(C(=O)N/N=C/c2cccnc2)c1CSC1=NCCS1	none
O=C(CNC(=O)c1ccccc1)N/N=C/C=C/c1ccccc1	none
COC(=O)c1sc2nc(-c3ccco3)ccc2c1N	none
CCC(=O)N(C)CCc1cc2c(c(OC)c1/C=N/Nc1ccc(C(=O)O)cc1)OCO2	GDH-TPI inh 51
Cc1nc2ccccn2c1C(=O)N/N=C/c1cc(C)n(-c2ccc(Br)cc2)c1C	GDH-TPI inh 37
O=C(O)C1SCCN1S(=O)(=O)c1ccc(N=NN2CCOCC2)cc1 (centres undefined)	FBA Mtb inh 165
CC1CC(C)(C)N2C(=O)C(=C(C#N)C#N)c3cccc1c32 (centres undefined)	none
CSC(=S)NCc1cccnc1	none
CCn1c(C)cc2c(c1=O)C(c1ccncc1)C(C#N)=C(N)O2 (centres undefined)	none
O=S(=O)(Cc1ccccc1)c1cnc2ccccc2n1	RecA intein inh 30 (no result: Mtb betalactam)
Cc1cc(/C=C2\SC(=O)NC2=O)c(C)n1-c1ccc(N2CCOCC2)cc1	none
COc1cc(Cl)ccc1NC(=O)COc1ccccc1C(=O)NN	none
COc1cc(NC(=O)C2(C)CCCN2C(=O)C(C)C)cc(OC)c1OC (centres undefined)	none (no result: Mtb betalactam, Rv3671c protease, RecA intein inh, Mtb UGM inh)
Cc1cc(C)c(S(=O)(=O)Nc2ccc(C(=O)O)cc2)cc1S(=O)(=O)Nc1ccc(C(=O)O)cc1	Mtb UGM inh 11
CC1CCN(C(=O)CN2C(=O)C(=O)c3ccccc32)CC1	none
CC(=O)Nc1ccc(S(=O)(=O)Nc2nnc(Cc3ccc(Cl)cc3)s2)cc1	none (no result: RecA intein inh)
O=C(CCCN1C(=O)/C(=C\c2cccc(Br)c2)SC1=S)Nc1cccnc1	none
Cc1ccc(OCC(=O)N2CCC3(CC2)CC(=O)c2ccccc2O3)cc1	none
O=C(CSC1=NCCS1)Nc1ccc(S(=O)(=O)N2CCCCCC2)cc1	RecA intein inh 33
CC(OC(=O)[C@@H](NC(=O)c1ccco1)C(C)C)C(=O)Nc1ncc(Cl)cc1Cl (some centres undefined)	none (no result: RecA intein inh)
Cc1cn(CCC(=O)Nc2ccc(N3CCOCC3)cc2)c2ccccc12	none
N#C/C(=C\c1ccc(O)c(O)c1)C(=O)c1ccc(O)c(O)c1	GDH-TPI inh 46 (no result: RecA intein inh)
COc1ccc(C(C#N)=Cc2ccc(NC(C)=O)cc2)cc1	GDH-TPI inh 40 (no result: Mtb betalactam, Rv3671c protease, RecA intein inh, Mtb UGM inh)
COc1ccc(/C=N/NC(=O)c2c(C)nc3ccccn23)cc1[N+](=O)[O-]	GDH-TPI inh 38
Nc1c2c(nc3ccccc13)N(c1ccccc1)CC2	none
COc1ccc(S(=O)(=O)N2CCN(CC(=O)Nc3ccc(C)c(F)c3)CC2)cc1	none (no result: Mtb betalactam, Rv3671c protease, Mtb UGM inh)
O=C(O)c1cc(-c2ccc(Cl)s2)nc2ccccc12	FBA Mtb inh 159
CCOc1ccc(/C=N/n2nnnc2N)cc1OCC	GDH-TPI inh 31
Cc1cccc(NC(=O)CSc2c3c(nc4ccccc24)CCC3)n1	none
CC1=CN2C(=N)/C(=C/c3ccco3)C(=O)N=C2S1	GDH-TPI inh 33
COc1ccc2[nH]c(C(=O)N/N=C/c3ccc(O)cc3O)cc2c1	GDH-TPI inh 31 (no result: Rv3671c protease)
COc1ccc(NC(=O)Cn2nnc(-c3ccccc3)c2COc2ccc3ccccc3c2)cn1	none (no result: Mtb betalactam, Rv3671c protease, RecA intein inh, Mtb UGM inh)
CN1CCCC1CCNc1ccc2c(=O)c3ccccc3oc2c1 (centres undefined)	GDH-TPI inh 31, FBA Mtb inh active
COC(=O)C1C2c3ccccc3OC1(C)N=c1s/c(=C/c3cn(C)nc3C)c(=O)n12 (centres undefined)	GDH-TPI inh 55
O=C(Nc1cccc(Cl)c1)c1cccc(N2C(=O)C3CC=CCC3C2=O)c1 (centres undefined)	none
CC(C)Cn1c(-c2ccc(C#N)cc2)nc2c1c(=O)[nH]c(=O)n2CC(C)C	FBA Mtb inh active
CCC(C)(C)NC(=O)C(c1ccccc1Cl)N(C(=O)CCC(=O)Nc1cc(C)on1)C(C)(C)C (centres undefined)	none
CN(Cc1ccccc1)C(=O)c1cccc(NC(=O)Cc2ccc(NC(=O)C3CCCN(C(=O)C4CC4)C3)cc2)c1 (centres undefined)	none (no result: Mtb betalactam, Rv3671c protease, RecA intein inh, Mtb UGM inh)
COc1ccc(NC2CCCN(Cc3cccc4cnccc34)C2)cc1OC (centres undefined)	FBA Mtb inh 117.9
CCn1c(SCC(=O)NCCc2ccccc2)nc2sc3c(c2c1=O)CCN(C)C3	GDH-TPI inh 35
COc1cc(NS(=O)(=O)c2ccc(NC(=O)c3cccnc3)cc2)ncn1	none
COC(=O)c1c(N)sc(C(C)=O)c1C	GDH-TPI inh 44
CC(=O)c1ccc(N2CCN(c3ccc(C(N)=O)cc3[N+](=O)[O-])CC2)cc1	GDH-TPI inh 33
O=C(Nc1ccn(CCCNCCN2CCOCC2)c(=O)n1)OCc1ccccc1	none (no result: Mtb betalactam, Rv3671c protease, RecA intein inh, Mtb UGM inh)
CC(N=Cc1c(O)n(C2CC2)c(=S)[nH]c1=O)c1ccccc1 (centres undefined)	GDH-TPI inh 35
O=c1[nH]c(COc2ccc(Cl)cc2Cl)nc2ccccc12	none
CCc1cc(=O)oc2cc(OCC(=O)NCC3CCC(C(=O)O)CC3)ccc12 (centres undefined)	FBA Mtb inh 28
